Laboratory results taken from PubChem BioAssay (EPA / NIEHS).
Calls of active or inactive are those of the source. The calls were made as follows: active = hit-call score of the fitted dose curve at least 0.9, where 1 is the maximum; inactive = score below 0.9.

Experiment: ATG_FoxO_CIS: Attagene CIS-FACTORIAL HepG2 Assay for human Forkhead box O (FoxO) (AID 2282943)
Conditions: HepG2 Attagene cis-reporter, FoxO element, mRNA; actives raise or lower the signal
Summary of the method: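 Values reflect reporter mRNA induction or loss in HepG2 cells 24 h post-dosing, fitted bidirectionally with DMSO as negative control and baseline. Detection used RT-PCR and fluorescence capillary electrophoresis.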

SMILES	outcome	AC50
CCCCC(CC)COC(=O)CCCCC(=O)OCc1ccccc1 (centres undefined)	inactive	
FC(F)(I)C(F)(F)C(F)(F)C(F)(F)C(F)(F)C(F)(F)I		17.4 µM (active)
Cc1oc(-c2ccccc2)nc1CCOc1ccc(C[C@H](Nc2ccccc2C(=O)c2ccccc2)C(=O)O)cc1	inactive	
CN1CCC[C@H]1c1cccnc1	inactive	
COCC(C)OCC(C)O (centres undefined)	inactive	
CN1CCN(c2ccccc2/C=C2\SCCN(c3ccc(Cl)c(Cl)c3)C2=O)CC1	inactive	
CC(C)(C)CC(C)(C)c1ccc(O)c(-n2nc3ccccc3n2)c1	inactive	
C[C@@H]1C[C@H]2[C@@H]3CCC4=CC(=O)C=C[C@]4(C)[C@@]3(F)[C@@H](O)C[C@]2(C)[C@@]1(O)C(=O)COP(=O)(O)O	inactive	
CCc1nn(C2CCCCC2)c2cc(C3(C#N)CCC(C(=O)O)CC3)ccc12 (centres undefined)	inactive	
N#C[C@@H]1CC(F)(F)CN1C(=O)CNC1CC2CCC(C1)N2c1ncccn1 (some centres undefined)	inactive	
CCCCCCCCC(=O)O	inactive	
NC(=O)N(O)[C@@H]1C=C[C@H](Oc2cccc(Oc3ccc(F)cc3)c2)C1	inactive	
CC(=O)CC(C)(C)O	inactive	
CCCCCCCCCCCCCC[N+](C)(C)C	inactive	
CC(=O)NC1(c2cccc(F)c2)CCN(CC[C@@]2(c3ccc(Cl)c(Cl)c3)CN(c3ccccc3)C(=O)CO2)CC1	inactive	
CCCCCCCCCCCCc1ccccc1S(=O)(=O)O	inactive	
Cc1cc(CCN2CCN(c3nsc4ccccc34)CC2)cc2c1NC(=O)CC2(C)C	inactive	
CCCCCCC(=O)O	inactive	
OC1CCC(C2CCCCC2)CC1 (centres undefined)	inactive	
